Our source for the growth values is PubChem BioAssay (NCI).

Holding throughout (assay): NCI-60 one-dose screen, 48 h (100 = growth as untreated, 0 = no growth, -100 = all killed)
For one assay, the system named is HCT-15 colon. As to conditions: 10 µM.
The next assay concerns HT29 colon. Particulars: 10 µM.
The subject of the next assay is SNB-75 CNS. As to conditions: 10 µM.
Another assay deals with SNB-19 CNS. Particulars: 10 µM.
The next assay deals with PC-3 prostate. Particulars: 10 µM.
The next assay relates to SK-MEL-5 melanoma. Particulars: 10 µM.
A further assay deals with UACC-62 melanoma. As to conditions: 10 µM unless noted.
In another assay the test system is SK-MEL-28 melanoma. Particulars: 10 µM.
The test system of a further assay is SN12C renal. Particulars: 10 µM.
The test system of another assay is UO-31 renal. Particulars: 10 µM.
The test system of another assay is TK-10 renal. As to conditions: 10 µM unless noted.
The next assay deals with ACHN renal. Particulars: 10 µM.
The subject of another assay is CAKI-1 renal. Particulars: 10 µM.
For another assay, the system named is A498 renal. Particulars: 10 µM.
The subject of another assay is MOLT-4 leukemia. As to conditions: 10 µM.
A further assay has as its system LOX IMVI melanoma. As to conditions: 10 µM.
A further assay has as its system SK-MEL-2 melanoma. As to conditions: 10 µM.
For a further assay, the system named is CCRF-CEM leukemia. Particulars: 10 µM.
Another assay has as its system U251 CNS. As to conditions: 10 µM.
For the next assay, the system named is EKVX NSCLC. As to conditions: 10 µM.

This is part of a sample that, as a whole, favours compounds with a hit. Of some 83,000 tested, about 20% had one in any assay.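 The test compound was applied at a single concentration to cells in 96-well plates for 48 hours, and percent growth was recorded.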 Values without a mark were called inactive. Activity calls are given as the source filed them. How the source made its calls: active means growth percent below 10; inactive means the rest.

With `Cc1cc(=O)n(-c2ccc(F)cc2)[nH]1`, the growth in the assay on HCT-15 colon was 89.6%; in the assay on HT29 colon, 105%; in the assay on SNB-75 CNS, 88.5%; with SNB-19 CNS, 103%; in the assay on PC-3 prostate, 90%; in the assay on SK-MEL-5 melanoma it was 97.5%. The growth in the assay with UACC-62 melanoma is 101%; with SK-MEL-28 melanoma, 119%; with SN12C renal, 104%; in the assay on UO-31 renal it was 83.3%; in the assay with TK-10 renal, 136%; in the assay with ACHN renal, 96%. The growth is 98.9% in the assay with CAKI-1 renal, 99.7% in the assay with A498 renal and 99.7% in the assay on MOLT-4 leukemia.
Regarding `CN(C)c1ccc2nc3ccc(=N)cc-3sc2c1`, the growth in the assay on HCT-15 colon is 38.8%; in the assay on HT29 colon, 85.3%; with SNB-75 CNS, 22.3%; with SNB-19 CNS, 81.1%; in the assay with PC-3 prostate, 12.3%; in the assay on SK-MEL-5 melanoma, 0.247% (active). For the same compound, the growth was 36% with UACC-62 melanoma; 82.9% in the assay on SK-MEL-28 melanoma; 57.3% in the assay with SN12C renal; 57.3% in the assay on UO-31 renal; 105% with TK-10 renal; 53% in the assay on ACHN renal. Besides, the figures for the growth in the assay with CAKI-1 renal and in the assay on A498 renal were 68.3% and 55.8%, respectively.
As to `CCOC(=O)C1=C(Nc2ccc(Br)cc2)C(=O)N(CC)C1`, the growth in the assay with HCT-15 colon was 91.4%; with HT29 colon it was 103%; in the assay on SNB-75 CNS it was 94.7%; in the assay on SNB-19 CNS it was 84%; in the assay on PC-3 prostate it was 101%; in the assay with SK-MEL-5 melanoma it was 97.7%. Further, the growth with UACC-62 melanoma is 84.2%; in the assay on LOX IMVI melanoma, 94.3%; in the assay on SK-MEL-28 melanoma it was 101%; in the assay on SK-MEL-2 melanoma, 124%; in the assay with SN12C renal, 86%; with UO-31 renal, 84.1%. The growth is 101% in the assay with TK-10 renal; 92.4% in the assay on ACHN renal; 88.2% with CAKI-1 renal; 90.9% in the assay with A498 renal; 103% in the assay on MOLT-4 leukemia.
As for `N#Cc1ccc(OC(=O)Nc2ccc(Cl)c(Cl)c2)cc1`, the growth in the assay with HCT-15 colon was 53.6%; in the assay with HT29 colon, 63.4%; with SNB-75 CNS, 93.2%; in the assay with SNB-19 CNS it was 87%; in the assay with PC-3 prostate, 36.2%; in the assay on SK-MEL-5 melanoma it was 81.5%. Besides, the growth in the assay on UACC-62 melanoma was 65.7%; with SK-MEL-28 melanoma, 94.1%; with SN12C renal, 79.5%; in the assay on UO-31 renal, 60.6%; with TK-10 renal, 90.7%; in the assay on ACHN renal, 50.8%. The figures for the growth in the assay with CAKI-1 renal, in the assay on A498 renal and with MOLT-4 leukemia were 35.8%, 106% and 79.9%, respectively.
As for `COCCCNC(=O)c1nnn2c1nc(N)c1cc(Cl)ccc12`, the growth was 85.6% in the assay on HCT-15 colon; 73.4% in the assay with HT29 colon; 70.6% with SNB-75 CNS; 102% with SNB-19 CNS; 80.6% in the assay with PC-3 prostate; 98.4% in the assay on SK-MEL-5 melanoma. The growth in the assay on UACC-62 melanoma is 80%; with LOX IMVI melanoma, 88.3%; in the assay on SK-MEL-28 melanoma it was 87%; in the assay on SK-MEL-2 melanoma, 74.2%; in the assay with SN12C renal it was 101%; in the assay with UO-31 renal it was 71.7%. In addition, the growth in the assay on TK-10 renal is 105%; with ACHN renal it was 104%; in the assay with CAKI-1 renal, 80.6%; with A498 renal it was 96.4%; in the assay with MOLT-4 leukemia, 79.6%.
Take `CC(=O)c1ccc(N=C(C#N)C2=C(O)c3ccccc3C2=O)cc1`: the growth in the assay on HCT-15 colon is 113%; with HT29 colon, 98.7%; in the assay with SNB-75 CNS, 78.8%; in the assay with SNB-19 CNS, 101%; in the assay with PC-3 prostate, 100%; in the assay with UACC-62 melanoma, 109%. Besides, the growth with SK-MEL-28 melanoma was 113%; in the assay with SN12C renal, 103%; in the assay with UO-31 renal, 90.8%; in the assay with TK-10 renal, 129%; in the assay with ACHN renal it was 106%; in the assay with CAKI-1 renal, 105%. The growth was 88.1% in the assay on A498 renal, 104% in the assay with CCRF-CEM leukemia and 92.1% in the assay on MOLT-4 leukemia.
In the case of `Cc1c(O)cnc2nn(-c3ccccc3)c(=N)n12`, the growth in the assay with HCT-15 colon was 100%; in the assay with HT29 colon, 96.3%; with SNB-75 CNS, 76.4%; in the assay on SNB-19 CNS it was 98.5%; in the assay on PC-3 prostate, 119%; in the assay with SK-MEL-5 melanoma, 101%. The growth with UACC-62 melanoma is 106%; in the assay on LOX IMVI melanoma, 102%; with SK-MEL-28 melanoma it was 112%; with SK-MEL-2 melanoma it was 94.7%; in the assay with SN12C renal it was 97.7%; with UO-31 renal, 94.5%. Moreover, the growth is 109% in the assay on TK-10 renal; 96.7% in the assay with ACHN renal; 102% in the assay with CAKI-1 renal; 106% in the assay with A498 renal; 104% with MOLT-4 leukemia.
On to `Cc1cc(C)c(CC(=O)O)c(C)c1`, for which the growth was 100% in the assay on HCT-15 colon; 99.4% in the assay on HT29 colon; 93.2% with SNB-75 CNS; 103% in the assay on U251 CNS; 103% in the assay with PC-3 prostate; 101% in the assay with SK-MEL-5 melanoma. Further, the growth in the assay on UACC-62 melanoma was 108%; in the assay on LOX IMVI melanoma, 96.5%; in the assay on SK-MEL-28 melanoma, 124%; with SK-MEL-2 melanoma it was 100%; in the assay on EKVX NSCLC, 98.3%; with SN12C renal, 113%. Further, the growth with UO-31 renal is 94.3%; with TK-10 renal, 106%; with ACHN renal, 102%; in the assay with CAKI-1 renal, 93.3%; in the assay on A498 renal it was 84.4%; in the assay with CCRF-CEM leukemia, 103%. Also, in the assay on MOLT-4 leukemia, the growth was 98.5%.
In the case of `CC(CC(=O)c1ccccc1)c1ccccc1` (configuration not stated), the growth is 108% with HCT-15 colon; 95.7% in the assay with HT29 colon; 104% in the assay on SNB-75 CNS; 109% with SNB-19 CNS; 99.5% in the assay on PC-3 prostate; 107% with UACC-62 melanoma. For the same compound, the growth in the assay on SK-MEL-28 melanoma is 101%; with SN12C renal, 107%; in the assay with UO-31 renal, 95.4%; in the assay on TK-10 renal, 90.1%; in the assay on ACHN renal, 115%; with CAKI-1 renal it was 106%. The growth in the assay with A498 renal was 88.8%; in the assay on CCRF-CEM leukemia, 98.4%; with MOLT-4 leukemia, 103%.
Turning to `Cc1cc(NC(=O)CSCC(=O)O)no1`, the growth was 96.7% in the assay with HCT-15 colon; 98.5% with HT29 colon; 102% in the assay with SNB-75 CNS; 101% with U251 CNS; 98.6% in the assay with PC-3 prostate; 101% in the assay on SK-MEL-5 melanoma. For the same compound, the growth in the assay with UACC-62 melanoma is 94.7%; with LOX IMVI melanoma it was 103%; in the assay with SK-MEL-28 melanoma, 108%; with SK-MEL-2 melanoma it was 122%; with EKVX NSCLC, 93.8%; in the assay with SN12C renal, 101%. The growth in the assay with TK-10 renal was 86.6%; in the assay with ACHN renal it was 105%; in the assay on CAKI-1 renal, 90%; in the assay on A498 renal it was 120%; in the assay on CCRF-CEM leukemia it was 107%; with MOLT-4 leukemia it was 103%.
